Glyco luc inh: increase of ERlucT glycosylation luciferase signal, primary screen, N-linked glycosylation inhibitor project, D54 ERlucT cells, luminescence, set 2; reporter increase, % at 12.5 µM; D54 ERlucT glycosylation luciferase reporter, 24 h; percent of 100 nM tunicamycin response; hit rate 0.23% among 360,000;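 active means mean luciferase reporter signal, scaled so untreated is 0 and the glycosylation-blocking control 100, at or above a set limit in every replicate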;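 further: luciferase carries N-glycosylation sites so blocking glycosylation raises the light; 0% = median of neutral control wells and 100% = median of 100 nM tunicamycin wells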
RAD54 inh: inhibitors of human RAD54 branch migration, primary screen, biochemical, fluorescence, single point; DNA repair and recombination protein RAD54-like (Homo sapiens), Q92698; hit rate 0.14% among 360,000; RAD54 Holliday junction branch migration, FAM/BHQ fluorescence; inhibition, % at 10.4 µM; AID 602329, 2012;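 active means mean normalized replicate activity at least 40 and at least half of replicates scoring 40 or more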;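 further: 0% = median of neutral control wells and 100% = median of positive control wells; inhibitors cause a drop in the FAM fluorescence signal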
RAD52 inh: RAD52 DNA annealing inhibitors, primary screen, biochemical, FRET, single point, set 2; recombinant RAD52 DNA annealing, FRET fluorescence; DNA repair protein RAD52 homolog (Homo sapiens), P43351; hit rate 0.46% among 360,000; inhibition, % at 18.7 µM; AID 651710, 2012;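 active means every replicate showing at least 50% inhibition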
Target sequence (P43351 whole entry, looked up): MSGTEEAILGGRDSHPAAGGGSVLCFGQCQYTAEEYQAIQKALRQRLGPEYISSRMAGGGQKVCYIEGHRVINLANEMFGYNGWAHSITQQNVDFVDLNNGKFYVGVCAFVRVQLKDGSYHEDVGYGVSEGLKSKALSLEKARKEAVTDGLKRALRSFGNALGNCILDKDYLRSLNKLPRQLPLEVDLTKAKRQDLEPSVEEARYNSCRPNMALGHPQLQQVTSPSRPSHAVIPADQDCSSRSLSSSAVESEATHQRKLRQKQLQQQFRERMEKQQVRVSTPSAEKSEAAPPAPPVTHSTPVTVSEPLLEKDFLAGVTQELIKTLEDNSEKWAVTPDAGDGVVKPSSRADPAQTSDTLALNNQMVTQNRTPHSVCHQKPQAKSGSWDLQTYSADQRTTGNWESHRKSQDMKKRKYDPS
NRP1-CendR mod: modulators of CendR peptide binding to NRP-1, primary screen, biochemical, fluorescence polarization, uHTS | Neuropilin-1 (Homo sapiens), O14786 | FAM-RPARPAR peptide binding to NRP-1 | inhibition, % at 25 µM | hit rate 0.85% among 360,000 | AID 602438, 2012;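 active means inhibition or corrected inhibition above about 18%, plus a signal ratio from 0.5 to 1.5, limit read from the data, passing the limit was not always enough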
DNA FID counter: compounds displacing fluorescent DNA intercalator, primary screen, artefact control for HCV NS3 helicase inhibitor project, biochemical, FID fluorescence | DNA fluorescent intercalator displacement | inhibition, % at 7.9 µM | hit rate 0.17% among 290,000 | AID 1845, 2009; in the data active means inhibition above about 37%;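 further: 0% = vehicle and 100% = reference compound; higher means more ethidium bromide displaced from hairpin DNA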
miR122 inh: miR-122 Renilla sensor signal increase in Huh7, primary screen, miR-122 inhibitor project, cell-based, single point, plate reader. hit rate 0.3% among 340,000. Huh7 miR-122 Renilla luciferase sensor, 48 h; neutral wells = 0, positive control = 100. activation (reporter increase), % at 12.5 µM. AID 602342, 2012;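 active means mean replicate activation score at least 90 and every replicate individually at or above 90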;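 further: higher luciferase means less miR-122 activity so hits act as miR-122 inhibitors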
* marks the source's active call; other numbers are inactive results; nt = not tested or not shown; ! = not active in a repeat; [ ] = dose if it differs, or a comment. A selection: hits, their analogues and other compounds. The true share with any hit is near 1.5%.

SMILES | Glyco luc inh | RAD54 inh | RAD52 inh | NRP1-CendR mod | DNA FID counter | miR122 inh
O=C(c1ccccc1)N1CC2(C1)[C@H](c1ccccc1)[C@@H](CO)N2C(=O)CC1CC1 | nt | nt | -13 | nt | nt | nt
COc1ccc(S(=O)(=O)Nc2ccc(S(=O)(=O)N3CCCCC3)cc2)cc1C | -3 | 5 | nt | -2 | -14 | 251*
CC(C)C(NC=C1C(=O)OC(C)(C)OC1=O)C(=O)O (configuration not stated) | 2 | -2 | 2 | -3 | 2 | 3
Cc1cc(C)n(CCc2nc(-c3cccs3)cs2)n1 | -2 | -5 | nt | 31* | -6 | 1
Cc1nc2ncccn2c1-c1csc(Nc2ccc(N(C)C)cc2)n1 | 51* | nt | 4 | 7 | -10 | nt
O=C(CCCn1cnc([N+](=O)[O-])n1)Nc1cccc(Cl)c1Cl | 3 | nt | nt | 31* | 0 | nt
CCOC(=O)C1CCN(C(=O)C2CCN(C(=O)c3ccc([N+](=O)[O-])cc3)CC2)CC1 | nt | 0 | nt | 24* | -21 | -9
CN(C)Cc1ccccc1CNC(=O)c1cccc(S(=O)(=O)Nc2ccc3c(c2)OCO3)c1 | 1 | -5 | -3 | -3 | nt | 117*
COc1cc(OC)c(S(=O)(=O)Nc2ccccc2N2CCCCC2)cc1NC(C)=O | 1 | nt | -16 | 6 | -15 | 7
O=C(NC1CCC1)[C@@H]1[C@@H](CO)[C@@H]2Cn3c(ccc(-c4ccccc4F)c3=O)[C@@H]2N1Cc1ccccn1 | nt | nt | -2 | nt | nt | nt
O=C(Nc1ccc2c(c1)OCO2)N[C@@H]1CC[C@@H](CCNC(=O)C2CCCCC2)O[C@@H]1CO | nt | 4 | 8 | nt | nt | nt
Cc1ccc(OC(C)C(=O)Nc2ccc(Cl)cn2)c([N+](=O)[O-])n1 (configuration not stated) | 4 | -1 | -8 | 7 | nt | -1
COC(=O)C1=C(C)N(CCCC(=O)O)C(=O)NC1c1ccc(-c2ccccc2)cc1 (configuration not stated) | 2 | 2 | -13 | 30* | -42 | -3
O=C(Cc1cccs1)Nc1ccc(S(=O)(=O)N2CCCCC2)cc1 | -4 | -5 | nt | -10 | -13 | 132*
Cc1noc(C)c1NC(=O)Nc1ccc2c(c1)C(=O)N([C@H](C)CO)C[C@H](C)[C@H](CN(C)C(=O)Nc1ccccc1)OCCCC[C@H](C)O2 | nt | -3 | 4 | nt | nt | -2[16.7 µM]
Cc1ccc(-c2nnc(-c3cccc4ccccc34)o2)cc1 | -5 | 0 | -16 | 17 | nt | 3
NNC(=O)c1ccc(N2CCCCCC2)c([N+](=O)[O-])c1 | -1 | -13 | 4 | 31* | 3 | nt
CN(C)CC(=O)N1[C@H](CO)[C@@H](c2ccc(C#CC3CC3)cc2)[C@@H]1C#N | nt | -20 | -22 | nt | nt | nt
Cc1ccc(NC(=O)C(C)N=C2NS(=O)(=O)c3ccccc32)cc1F (configuration not stated) | 2 | -11 | -3 | 21* | 1 | 35
Cc1ccc(NC(=O)c2cccc(Cl)c2)nc1 | 0 | 6 | nt | 25* | -2 | -6
CCOC(=O)c1ccc(N2CCN(C(=O)c3ccccc3)CC2)c(NC(=O)c2ccco2)c1 | -1 | 16 | -7 | 31* | -46 | 4
C[C@@H]1CN([C@@H](C)CO)C(=O)c2cccc(NC(=O)Nc3ccc4c(c3)OCO4)c2O[C@@H]1CN(C)S(=O)(=O)c1cn(C)cn1 | nt | 9 | -4 | nt | nt | 3[16.7 µM]
Cc1nn(C)c(C)c1S(=O)(=O)N(CC(=O)NCCCN1CC(C)CC(C)C1)c1ccc(C(C)C)cc1 (configuration not stated) | -4 | 1 | -1 | 7 | 40* | -6
CCOC(=O)C1(Cc2ccccc2C(F)(F)F)CCN(C2CCN(C(C)C)CC2)CC1 | 0 | nt | -35 | 10 | 45* | nt
CC(C)C#Cc1ccc2c(c1)O[C@H](CN(C)S(C)(=O)=O)[C@H](C)CN([C@@H](C)CO)S2(=O)=O | nt | 3 | 4 | nt | nt | 2[16.7 µM]
SMILES | Glyco luc inh | RAD54 inh | RAD52 inh | NRP1-CendR mod | DNA FID counter | miR122 inh
COCCNc1nc(NCCOC)c2sc(-c3ccccc3)cc2n1 | 0 | -2 | 0 | 2 | nt | -9
C=CCc1ccc(OCCn2nnc3ccccc32)c(OC)c1 | 1 | -11 | 1 | 27* | -31 | 3
C[C@@H]1CN([C@@H](C)CO)C(=O)CCCn2cc(nn2)CO[C@H]1CN(C)C(=O)Nc1ccc(N2CCN(C)CC2)cc1 | nt | 9 | 68*! | nt | nt | -1[16.7 µM]
O=C(OCc1cc2ccccc2[nH]c1=O)c1ccccc1 | 0 | -4 | nt | -6 | -17 | nt
Cc1ccccc1Oc1ccc2c(c1)[C@@H]1C[C@H](N(C)C(=O)Nc3cc(Cl)cc(Cl)c3)[C@H]([C@H](C)O)C(=O)N1CC2 | -1 | 4 | -5 | 35* | nt | 4
CCOC(=O)c1c(-c2cccc([N+](=O)[O-])c2)csc1NC(=O)CCCOc1ccccc1OC | -3 | nt | nt | 33* | -9 | 1
C[C@@H]1CCCCO[C@H](CN(C)C(=O)CCCN(C)C)[C@@H](C)CN([C@H](C)CO)C(=O)c2cc(NC(=O)Nc3ccc(C(F)(F)F)cc3)ccc2O1 | nt | 11 | nt | nt | nt | -3[16.7 µM]
O=S(=O)(c1ccc(F)cc1)N1CCCCN2[C@H](CO)[C@H](c3ccc(C#CC4CCCC4)cc3)[C@H]2C1 | nt | -3 | 58* | nt | nt | -25[16.7 µM]
Cc1noc(C)c1S(=O)(=O)N(C)C[C@@H]1Oc2ccc(NC(=O)NC3CCCCC3)cc2CC(=O)N([C@H](C)CO)C[C@@H]1C | nt | 2 | 10 | nt | nt | -1[16.7 µM]
O=C(NC(=S)N1CCCC1)c1ccc(Cl)cc1 | 1 | -2 | 5 | 30* | -2 | nt
CC(C)NC(=O)N(C)C[C@H]1Oc2ccc(NC(=O)CCN3CCOCC3)cc2CC(=O)N([C@@H](C)CO)C[C@H]1C | nt | 10 | -13 | nt | nt | -2[16.7 µM]
CCOC(=O)[C@H]1[C@H]2COc3ccc(OC)cc3[C@@H]2N2C(=O)c3ccccc3NC(=O)[C@@]12C | -1 | -7 | -1 | -2 | nt | -4
COc1ccc(COc2cc(-c3cccc(OC)c3)nc3ccc(NC(C)=O)cc23)cc1 | 2 | 0 | -8 | 27* | -11 | 83
CCNC(=O)[C@@H]1[C@@H](CO)[C@@H]2Cn3c(ccc(-c4ccc(OC)cc4)c3=O)[C@H]1N2S(C)(=O)=O | nt | 2 | 5 | nt | nt | 2[16.7 µM]
CC(=O)N1CCN(S(=O)(=O)c2cccc(C(=O)NNC(=O)Cn3ccc(C(F)(F)F)n3)c2)CC1 | -1 | nt | -5 | 28* | nt | nt
OC(c1ccc(F)cc1)c1ncc(-c2ccccc2F)[nH]1 (configuration not stated) | 0 | 10 | -6 | -9 | nt | 146*

Bioassay records as filed in PubChem BioAssay.
